Screens from PubChem.
PfHsp90 set2 = growth inhibition of yeast expressing Plasmodium Hsp90 | inhibition, % at 9.4 µM | 310,000 compounds, 0.32% hits | AID 504621 | S. cerevisiae expressing PfHsp90, BacTiter-Glo ATP, 48 h; yeast lacking PDR1 and PDR3 efflux regulators;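 active = every replicate shows inhibition above about 80%, whatever the replicate mean, limit read from the data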
tim10-1 inh = inhibits growth of tim10-1 mutant yeast; S. cerevisiae tim10-1 ts strain growth, BacTiter-Glo, 24 h; 330,000 compounds, 2.2% hits; inhibition, % at 20 µM; AID 463190;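 active = inhibition of at least 40%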;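 also: mutant grown at 25 °C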
V-ATPase pHluor = regulators of yeast V-ATPase proton transport; S. cerevisiae, pHLuorin cytosolic pH fluorescence; response, % at 10 µM; 350,000 compounds, 0.37% hits; AID 504577; in the data active = response mostly above about 7.3%, no sharp cut-off; inactive = mostly below about 5.4%; also: actives read high
tim23-1 inh = growth inhibitors of tim23-1 mutant yeast | 330,000 compounds, 1.3% hits | S. cerevisiae tim23-1 growth, BacTiter-Glo luminescence, 24 h | inhibition, % at 20 µM;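 active = growth inhibition of the mutant yeast at or above 50%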;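 also: temperature-sensitive mutant grown at 25 °C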
TIM10 inh = inhibits growth of TIM10 yeast strain; S. cerevisiae TIM10 strain growth, BacTiter-Glo luminescence, 24 h; 330,000 compounds, 1.4% hits; inhibition, % at 10 µM;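 active = inhibition of 40% or more at the single tested concentration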;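 also: wild-type TIM10 isogenic control strain grown at permissive 25 °C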
tim10-1 conf = confirmation of tim10-1 mutant yeast growth inhibitors; 7,400 compounds, 56% hits; S. cerevisiae tim10-1 ts strain growth, BacTiter-Glo, 24 h; inhibition, % at 20 µM; shares compounds with tim10-1 inh; AID 463213;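 active = inhibition of yeast growth at or above a set limit in either of two repeat tests at 20 µM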;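 also: tim10-1 mutant grown at permissive 25 °C to find synthetic lethal compounds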
TIM10 conf = TIM10 yeast growth inhibition, confirmed | shares compounds with TIM10 inh | S. cerevisiae tim10 strain growth, BacTiter-Glo luminescence, 24 h | inhibition, % at 10 µM | 4,600 compounds, 63% hits | AID 463215;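 active = inhibition of yeast growth at or above a set limit in either of two replicates at 10 µM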; also: this counterscreen used the strain with wild-type TIM10
tim23-1 conf = confirmation of tim23-1 mutant yeast growth inhibitors; shares compounds with tim23-1 inh; S. cerevisiae tim23-1 growth, BacTiter-Glo luminescence, 24 h; inhibition, % at 20 µM; 4,400 compounds, 83% hits;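 active = inhibition above about 39% in either of two replicate wells at 20 µM, limit read from the data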;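 also: temperature-sensitive tim23-1 mutant grown at 25 °C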
Numbers stand for hits; . = inactive; / = no result given. Shown are actives, neighbours in structure and some others; about 3.7% of the full set was active somewhere.

SMILES	PfHsp90 set2	tim10-1 inh	V-ATPase pHluor	tim23-1 inh	TIM10 inh	tim10-1 conf	TIM10 conf	tim23-1 conf
OC[C@@H]1[C@@H](c2ccc(F)cc2)C(c2ccccc2)=NN1c1ccccc1	.	.	.	.	.	/	/	/
CC(Oc1ccccc1)C(=O)Nc1cc(Cl)ccc1-n1cncn1 (configuration not stated)	/	.	.	.	.	/	/	/
CN1CCN(c2cc(N3CCN(C(=O)c4ccco4)CC3)c3c4c(onc24)-c2ccccc2C3=O)CC1	.	56	.	69	47	47	48	74
C=CCn1c(=O)/c(=C/c2ccc(O)cc2)s/c1=C(/C#N)c1nnc2n1CCCCC2	.	.	.	.	.	/	/	/
O=C(NC(=S)Nc1ccc(N2CCCCC2)cc1)c1cccs1	.	44	.	51	55	.	.	50
Brc1ccc(C2=CC(c3cccs3)n3ncnc3N2)cc1 (configuration not stated)	.	50	.	52	.	38	/	54
CCn1c(C)c(C)c2cc(C(=O)Nc3cccc(Cl)c3)ccc21	.	.	.	52	41	/	51	57
CC(C)CC(=O)O/N=C1\C(=O)N(c2ccccc2)c2ccccc21	.	63	.	54	50	59	74	62
CN(CC(=O)Nc1ccccc1C(F)(F)F)C(=O)C1CC1	.	.	.	.	.	/	/	/
Cc1ccc(CN(C(=O)c2ccccc2[N+](=O)[O-])C2CCS(=O)(=O)C2)o1 (configuration not stated)	.	.	.	.	.	/	/	/
O=C(c1ccco1)N1c2ccccc2Sc2ccccc21	.	.	.	.	.	/	/	/
COc1ccc(Cl)cc1C(=O)Nc1ccc2c(c1)OCCO2	.	.	.	.	.	/	/	/
O=C1CCCCC1C(Nc1ccc(Br)cc1)c1ccccc1 (configuration not stated)	.	41	.	53	.	32	/	48
CCOC(=O)c1cnc(-n2nc(C)cc2C)nc1NNc1cc(-c2ccccc2)nc(C)n1	/	.	/	.	.	/	/	/
CCc1nc2sc3ccccc3c(=O)c2c(=O)n1Cc1ccc(OC)cc1	.	40.1	.	53.3	.	30.5	/	41.2
O=C(NC(=S)NCCc1ccccc1)c1ccco1	.	42	.	56	48	.	.	48
N/C(Cc1ccc([N+](=O)[O-])cc1)=N\OC(=O)c1ccco1	.	.	.	.	.	/	/	/
Cc1ccc(S(=O)(=O)c2c(C)nn(C(C)(C)C)c2OC(=O)c2ccco2)cc1	.	47	.	64	.	32	/	46
COc1ccc(S(=O)(=O)N(C)C[C@H]2Oc3ccc(NC(=O)Cc4cn(C)c5ccccc45)cc3C(=O)N([C@@H](C)CO)C[C@@H]2C)cc1	.	.	.	.	.	/	/	/
Oc1c(I)cc(Cl)c2cccnc12	111	67	.	70	56	56	70	73
CSc1ccccc1NC(=O)CN(C)C(=O)COc1cccc2cccnc12	.	.	.	.	.	/	/	/
Cc1nc2c(-c3ccc(F)cc3)cnn2c(N)c1-c1ccc(F)cc1	.	.	.	.	.	/	/	/
COc1ccc(-c2nn(-c3ccccc3)cc2C(=O)NCC2CCCO2)cc1 (configuration not stated)	.	.	.	.	.	/	/	/
O=C(NC1CCCCCCC1)c1ccccc1O	.	46	.	65	49	34	46	60
N/C(Cc1ccc([N+](=O)[O-])cc1)=N\OC(=O)CC1CCCCC1	.	64.9	.	79.2	86.1	64.0	91.7	82.8
SMILES	PfHsp90 set2	tim10-1 inh	V-ATPase pHluor	tim23-1 inh	TIM10 inh	tim10-1 conf	TIM10 conf	tim23-1 conf
COc1cccc(CN(C)C(=O)c2cc(COc3ccc(-n4cncn4)cc3)on2)c1	.	40.9	.	50.6	.	30.1	/	.
O=C(Nc1ccccc1[N+](=O)[O-])OCC=Cc1ccccc1	/	/	.	/	/	/	/	/
O=C(O)CNC(=O)C1(NC(=O)OCc2ccccc2)CCCC1	.	/	.	/	/	/	/	/
CC[C@@H]1CC=C[C@H]2[C@H]1C(=O)N(Cc1ccccc1)[C@H]2c1cc(C)ccc1F	/	55	/	51	50	35	38	54
CCOc1ccc(/C=N/NC(=S)NC2CC3C=CC2C3)cc1 (configuration not stated)	.	.	.	.	.	/	/	/
Fc1c(F)c(F)c(N/N=C/c2c[nH]c3ccccc23)c(F)c1F	.	59	.	80	61	55	.	43
COc1ccc(CCNC(=O)c2c(O)c3cccc4c3n(c2=O)CC4)cc1OC	.	43	.	53	57	.	30	45
